Screening results: PubChem BioAssay, National Center for Advancing Translational Sciences (NCATS)
Sampled rows, rich in hits. Any-hit rate of the full collection: about 10%.
Luciferase inh = blocks purified firefly luciferase enzyme activity; P08659; purified P. pyralis luciferase, luminescence, biochemical; Potency, µM (top dose mostly 115 µM), usual class: inhibitors; 76,000 compounds, 2.5% hits; further: nearly all actives have a fitted effect of over 65% in size
Target sequence (P08659 whole entry, looked up): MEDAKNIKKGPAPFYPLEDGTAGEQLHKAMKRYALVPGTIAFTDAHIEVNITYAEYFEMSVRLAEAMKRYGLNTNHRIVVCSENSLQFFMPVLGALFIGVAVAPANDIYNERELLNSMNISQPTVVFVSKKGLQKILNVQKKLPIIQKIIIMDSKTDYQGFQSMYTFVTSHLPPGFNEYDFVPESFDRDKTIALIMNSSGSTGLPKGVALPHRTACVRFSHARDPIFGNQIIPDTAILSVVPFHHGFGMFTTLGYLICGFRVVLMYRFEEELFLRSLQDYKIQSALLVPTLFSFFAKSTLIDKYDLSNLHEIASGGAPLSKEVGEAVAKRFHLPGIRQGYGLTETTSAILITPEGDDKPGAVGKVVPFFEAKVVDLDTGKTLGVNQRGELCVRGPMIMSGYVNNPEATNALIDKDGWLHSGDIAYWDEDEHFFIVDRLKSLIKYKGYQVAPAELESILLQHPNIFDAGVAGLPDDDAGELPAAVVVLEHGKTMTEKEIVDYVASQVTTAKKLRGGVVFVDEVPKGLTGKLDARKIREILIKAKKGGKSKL
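Biochemical qHTS: compound (6-point titration) added to 10uM D-luciferin plus 10uM ATP in Tris acetate pH 7.5 buffer with Mg, Tween-20 and BSA, then purified enzyme at 10nM; light output imaged.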
HEK cytotox = kills HEK 293 cells. HEK 293 viability, ATP luminescence (CellTiter-Glo), 48-72 h. AID 1345083. Potency, µM (titrated, usually from 115 µM), usual class: inhibitors. 94,000 compounds, 6.6% hits; further: nearly all actives have a fitted effect of over 60% in size
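250 HEK 293 cells/well; compound by pintool; incubated 48 or 72 hr at 37 degree Celsius; CellTiter-Glo added, 10 min RT, luminescence imaged.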
GPT2 inhibitor = inhibitors of human GPT2 alanine aminotransferase. 100,000 compounds, 0.25% hits. Q8TD30. Potency, µM (highest dose often 57.7 µM), usual class: inhibitors. Recombinant GPT2, coupled pyruvate oxidase/HRP Amplex Red fluorescence; further: nearly all actives have a fitted effect of over 60% in size
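Inhibition is scored from Amplex Red fluorescence generated when pyruvate oxidase and HRP act on pyruvate released by GPT2. Reactions contain 10ng/uL enzyme, 250uM a-KG and 2mM L-alanine and run 30 min at room temperature.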
NIH3T3 tox = cytotoxic compounds in NIH 3T3 cells; NIH 3T3 viability, CellTiter-Glo ATP luminescence, 48-72 h; Potency, µM (doses to about 96.7 µM), hits mostly inhibitors; 94,000 compounds, 4.3% hits; AID 1345082; further: nearly all actives have a fitted effect of over 55% in size
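Viability of NIH 3T3 cells after 48 or 72 hr compound treatment at 37 °C was assessed by CellTiter-Glo, with luminescence imaged following a 10 min room-temperature step.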
hNpr1 antagonist = antagonists of human natriuretic peptide receptor Npr1; HEK293 hNpr1 GloSensor cGMP, ANP-stimulated luminescence; P16066; Potency, µM (titrated, usually from 46.3 µM), hits mostly inhibitors; 76,000 compounds, 1.6% hits; calls by dose curve; further: nearly all actives have a fitted effect of over 60% in size
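Compound pre-incubated 30 min at room temperature on GloSensor-loaded HEK293 cells stably carrying hNpr1 and the pGS-40F cGMP biosensor. Stimulation uses hNppA at 0.1 nM final; luminescence is taken at baseline and 20 min post-agonist.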
A number is an active result; . = inactive; ? = inconclusive; / = not tested or not shown; [ ] = remark or other dose. Unless noted, the call rests on the fitted dose curve; in most records, active means well fitted curve in the direction sought with a large enough effect; inconclusive means small, poorly fitted or top-dose-only effect, or another doubt; inactive means no such curve, though single readings can be large; an effect the other way counts as inactive or inconclusive.

SMILES	Luciferase inh	HEK cytotox	GPT2 inhibitor	NIH3T3 tox	hNpr1 antagonist
COc1ccc(C)cc1NC(=O)Cn1nc2c(cc1=O)CCCCC2	.	.	.	.	.
CC(C)Cc1nc2nccc(-c3ccco3)n2n1	.	.	.	.	.
O=C(NC1CCN(Cc2cccc(-c3ccc(F)c(F)c3)c2)CC1)c1ccc(Cl)nc1	/	?	/	25µM	/
Cc1ccc2[nH]c(CN3CC[C@H]4NCCC[C@]4(CO)C3)cc(=O)c2c1	.	.	.	.	.
Cc1ccc(OCCC2CCN(C(=O)CCc3ccccc3)C2)cc1 (stereo not given)	.	?	?	?	.
CNC(=O)[C@H]1CN(C(=O)NCc2ccccc2)[C@]2(C)C(=O)N(CC3CC3)c3ccccc3[C@H]12	/	.	.	?	/
Cc1nc2c(c(-c3ccc(O)cc3)n1)CN(C(=O)C1CCCC1)CC2	.	40µM	.	?	.
CCOC(=O)c1cccc(NC(=O)C2=CC(C)(C)Oc3ccc(OC)cc32)c1	/	25µM	/	28µM	/
CC(C)NC(=O)c1cc(-c2ccc(Cl)cc2Cl)c2nncn2n1	/	?	.	?	/
Cc1ccc(-c2ccccc2CN2CCN(C(=O)N(C)C)CC2)cc1Cl	/	32µM	.	?	/
CCCOc1cccc(-c2cc3c(cc2OC)C(CO)CC(C)(C)CO3)c1 (stereo not given)	/	35.5µM	/	31.6µM	/
COC(=O)c1ccc2nc(C[C@@H]3C[C@@H](C(C)C)[C@H](CNC(=O)CN(C)C)C=C3C)[nH]c2c1	.	35µM	.	?	.
c1cncc(CN2CCC(N3CC(OCC4CC4)C34CCCCC4)CC2)c1 (stereo not given)	/	.	.	?	/
O=C(c1cc(COc2ccccc2F)[nH]n1)N1CCOCC1	32µM	.	.	.	.
O=C(c1ccc(Cl)cc1)N1CCOCC12CCN(CCc1ccccc1)CC2	.	?	.	?	.
CCC(=O)N1CCN(c2nc3c(s2)CC(C(=O)Nc2ccc(F)cc2)CC3)CC1 (stereo not given)	.	12.6µM	.	31.6µM	?
COCCNC(=O)C1CCCN(c2ccnc3ccnn23)C1 (stereo not given)	/	.	.	.	/
Cc1ccc(C2c3cc(OCc4nc(C(=O)NCC(C)C)co4)ccc3CCN2C(=O)C2CC2)cc1 (stereo not given)	.	39.8µM	.	?	.
CCCCc1ncc(CN(C)CC2CCCN(CCc3ccc(F)cc3)C2)[nH]1 (stereo not given)	.	39.8µM	?	?	.
Cc1cc2nc3n(c(=O)c2n1CC(=O)Nc1ccc(Br)cc1F)CCCCC3	.	25.1µM	.	?	.
CN(C)C(=O)CO[C@H]1COCCN(Cc2ccccn2)C1	.	.	.	.	.
COc1ccccc1C(=O)N1CCC2(CC1)COc1ccccc1CN2	.	63µM	.	?	.
CNC(=O)CCn1ncc2cc(OC3CCc4cccc(-c5ccc(O)c(F)c5)c43)ccc21 (stereo not given)	.	?	.	39.8µM	.
O=C1CC(c2ccccc2)N(C(=O)C2CC2)CCCN(C(=O)c2ccncc2)CCN1 (stereo not given)	.	.	.	?	.
O=C(NCCCc1ccccc1)c1nc2sccn2c1-c1ccc(F)cc1	/	100µM	.	?	/
SMILES	Luciferase inh	HEK cytotox	GPT2 inhibitor	NIH3T3 tox	hNpr1 antagonist
O=C(NC1CCN(c2nccc(Nc3ccccc3F)n2)CC1)c1ccccc1F	/	?	.	?	/
COc1ccccc1-c1cccc(C(=O)N2CCC[C@H]2C(=O)NCc2cccnc2)c1	/	.	.	.	/
CC(=O)N1CCN(C(=O)c2cccs2)[C@H](C(=O)N[C@@H](CC2CCCCC2)C(N)=O)C1	.	.	.	.	.
OCC1CNCCC12CCN(Cc1ccc3ccccc3c1)CC2 (stereo not given)	.	28.2µM	.	44.7µM	.
COc1ccccc1-c1ccc(CN2CCCCC2C(=O)NCc2ccc3c(c2)OCO3)cc1 (stereo not given)	/	25µM	/	?	/
CN1C[C@@H](NC(=O)Nc2ccc(C(F)(F)F)cc2)C[C@H]1c1nc(-c2ccc(Cl)cc2)no1	.	20µM	.	8.9µM	?
COc1cccc(-c2cc(C(=O)NCC3CCCCC3)c3cnn(C)c3n2)c1	/	39.8µM	/	?	/
COC(=O)[C@@H]1[C@H]2C[C@H]3c4[nH]c5ccccc5c4CCN3C[C@@H]2CC[C@@H]1O	/	/	.	/	/
CCCC(=O)N1C[C@@H]2CCCN3CCC[C@@H]([C@H]23)[C@H]1CCCC(=O)NCC1CC1	.	.	.	.	.
CN(C)C[C@@H]1CN(Cc2ccccn2)C[C@H]1NS(=O)(=O)c1ccccc1F	.	?	.	.	.
Cc1cc(CNC(=O)c2cccc(F)c2F)c2[nH]c(C)c(C)c2c1	.	35.5µM	.	?	.
O=C(Nc1ccc(Cl)cc1)NC1CCCN(CCn2nc3n(c2=O)CCCC3)C1 (stereo not given)	/	.	/	.	/
CCc1[nH]c2c(CNC(=O)C(C)O)cc(C)cc2c1C (stereo not given)	.	.	.	.	.
Oc1ccc(-c2nc(C3CC3)nc3c2CCN(Cc2ccncc2)CC3)cc1	/	.	.	.	/
O=C(CCc1c[nH]c2ccccc12)N1CCC2(CC1)CC(Cc1nc(C3CC3)no1)CCO2 (stereo not given)	.	?	?	?	.
CC(C)Cn1ccc2c(NC(=O)C[C@H]3NC(=O)c4ccccc4NC3=O)cccc21	.	?	.	28µM	.
C[S+](=O)([O-])N1CCN(Cc2ccccc2-c2cccnc2)CC1	/	?	.	.	/
O=C(c1ccccc1)N1CCN(Cc2ccccc2-c2ccccc2F)CC1	/	?	.	?	/
Cc1nn(-c2ccccc2)c2c1C(C(C)C)N(C1CN(C(=O)C3CCCC3)C1)C2=O (stereo not given)	/	45µM	/	40µM	/
O=C(c1ccc(C(F)(F)F)cc1)N1CCCC(C(=O)N2CCC(c3nc4ncccc4[nH]3)C2)C1 (stereo not given)	/	.	.	.	/
COc1cccc(-c2cn3cc(C(=O)NCc4cccs4)nc3s2)c1	/	.	?	.	/
O=C(NC1CC1)C1CCCN1c1nccc(Nc2ccccc2F)n1 (stereo not given)	/	.	.	.	/
